Laboratory results as given in the supplement of paper PMC3334620.
The full ranking holds about 33,000 sequences; the median of “E-score (-0.5 to 0.5)” is about -0.013, and the highest 2% start at about 0.3. Only a selection was taken, and the highest values are over-represented in it overall.

The sequences below were run against T1, Msn1 (UniProt P22148) (assay: PBM E-score (8-mer binding enrichment) (E-score (-0.5 to 0.5)); higher = stronger / more preferred TF binding). Conditions: protein concentration: 200 nM; construct: GST-full length.
T1 sequence: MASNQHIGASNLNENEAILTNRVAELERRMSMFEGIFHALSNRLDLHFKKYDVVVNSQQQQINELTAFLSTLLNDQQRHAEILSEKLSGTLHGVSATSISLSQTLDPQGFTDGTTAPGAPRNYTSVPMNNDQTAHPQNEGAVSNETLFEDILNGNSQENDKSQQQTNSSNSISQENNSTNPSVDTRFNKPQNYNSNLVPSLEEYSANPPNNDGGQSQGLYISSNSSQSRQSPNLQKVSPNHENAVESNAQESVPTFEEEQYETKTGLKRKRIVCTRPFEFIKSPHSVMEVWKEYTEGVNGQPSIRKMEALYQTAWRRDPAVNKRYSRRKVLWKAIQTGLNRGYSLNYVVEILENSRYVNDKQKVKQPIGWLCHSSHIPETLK
Summary of the method: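 Each ungapped eight-base word and its reverse complement, pooled, received an E-score from the Universal PBM Analysis Suite. Underlying scans, normalised with masliner, recorded fluorescent anti-GST bound to GST-tagged yeast transcription factors. These were applied at about 100-200 nM to universal all-10-mer Agilent arrays double-stranded by primer extension.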

Sequence | PBM E-score
GTTGAATA | 0.0705
TACGTCCA | 0.179
ATATGGAC | 0.356
CATAGACG | 0.194
ACGGGCGG | -0.141
AATGTAAT | 0.193
CGAATGTC | 0.386
CGGGTTGA | -0.255
GTTGTCCA | 0.381
ATGTCCAG | 0.457
ACCTCAGG | -0.129
AGAGTCCG | 0.0522
AAGCCGCA | -0.0983
CACATATA | 0.0314
CCAAGAAG | -0.0807
GGGGACAA | 0.456
CACATGTC | 0.431
ATATGTCG | 0.379
ACTTTGTC | 0.41
GCATGTAA | -0.12
GACATGTA | 0.424
ATATGTTA | -0.0436
ACAAGGAA | 0.178
CGCACTTA | -0.0705
GGCCAAAA | 0.00072

Sequence | PBM E-score
AGACAACT | 0.147
AAGTCCTG | 0.292
AGAGATCG | -0.0703
CCTTTGTC | 0.367
CATGTCAG | 0.208
AGTCAGAA | -0.0729
ATGTCGCC | 0.115
GATTCCGC | 0.0634
ACTGGGCC | -0.0731
ATAGACAC | 0.245
CTATGTCC | 0.461
CCAAGGAC | 0.16
CTCGTCCC | 0.228
CAGGACAG | 0.259
ATTTGTAA | 0.169
ATGCAGTC | -0.186
AGGCAAAA | 0.163
ATCCCACA | -0.141
AGGGACCA | -0.188
TAGGCAAA | 0.0155
AGCCTTCC | -0.323
AATAATAT | 0.33
GCATTTAC | 0.0372
AATCTTGG | 0.0184
ATTGTGTA | 0.14

Sequence | PBM E-score
CAAGGACC | 0.0568
CTGAGAAG | -0.24
AACATTAA | 0.158
AAGGACTA | -0.00885
CGCAGACA | 0.323
ACTACGCA | -0.18
ACCGATGC | -0.136
ACATGTAA | 0.255
ATGACAAC | 0.311
ACGACACA | 0.172
ATCAGACC | -0.192
ATAGAGCG | -0.0637
TACTAATA | 0.0704
TTCGACAA | 0.191
GGAGGACC | -0.25
CTTATCTA | 0.0318
ATCGTCCA | -0.0991
AGCGAACG | -0.274
AAGACAGG | 0.0873
CGGACGGA | -0.00604
TCTGGACA | 0.381
ACAATCTA | 0.0825
GATTTGGC | -0.221
CAGACATG | 0.26
AGGAATTC | -0.0844

Sequence | PBM E-score
GACAGAAA | 0.291
AATGGTCG | -0.0526
CTGACAAG | 0.161
ACGGGACC | -0.247
ACCAGGAA | -0.0403
ATTAAAAC | 0.156
AATTTTGA | 0.161
AAGGACGC | 0.167
TCGGACCA | 0.12
AGGCATGA | -0.183
GAAGGACA | 0.471
GCGACATA | 0.299
AAACAAAA | 0.127
ACTCGAGT | 0.14
CGTATGGC | 0.0738
GGAAGAAC | -0.012
AGACACGA | 0.158
CCTTGCGA | 0.028
CCAAAATC | 0.0937
ACTGTCTA | 0.022
TAAGACGA | -0.00272
CGCCCTTA | -0.0904
ATGGACAC | 0.437
GAGTGGCC | -0.224
GACATTCA | 0.449

Sequence | PBM E-score
GGTGTCAC | -0.0252
AAACTCTC | -0.0224
AAAAAGTC | 0.418
ACGTCGCG | 0.138
ATCCTAAA | -0.0285
CGACACGA | 0.274
GTGTCTGA | 0.185
ATAGGCCA | -0.0607
AGGACACA | 0.472
TGAGGACA | 0.46
ACGACATC | 0.163
CATGGTCA | 0.117
ACATGGAT | 0.162
CACTTTCC | -0.221
CGGGGACA | 0.396
ATTTGGAC | 0.366
AAGGGACA | 0.44
GATGGACC | 0.0221
ATTACTGG | -0.119
CACAATCC | 0.119
GCGCGATA | 0.119
ATTCCTCG | 0.0159
AGGACTAT | -0.131
GATTCTAA | 0.0481
CGGACAAC | 0.369

Sequence | PBM E-score
CTACGACC | -0.119
TGTCTGAA | 0.364
GCATTTAA | 0.0963
TGACATCA | 0.257
GGCTAAGA | 0.0666
TATGGGGA | 0.123
ATGCCTGC | -0.145
GAGATGAA | 0.024
GAATTGCC | 0.0969
CATAAAAA | 0.181
CTACATAA | -0.237
GCAGCCCA | -0.0983
AGGTCGCC | -0.164
AGTTCTCC | -0.205
ACAATGTA | 0.156
CTGCCCTC | -0.329
ATTTGCCG | 0.136
CGTTCGCC | -0.0525
TGGCCCAA | -0.0694
ACAAACGG | 0.298
CCAGGACG | 0.109
CCGTTGTA | 0.187
ATAAGTCC | 0.422
TACATGAA | 0.117
CCACAATA | -0.105

Sequence | PBM E-score
AGATTGTC | 0.369
CGAGGACC | -0.14
GTGTCTTA | 0.04
TACAGCAA | 0.00838
ACATGTAG | 0.244
ATCAGGAG | -0.0236
GTCATTGA | 0.0439
GTATGTCA | 0.35
ATGCTGTC | 0.0368
GCCTAGTA | -0.087
ACATATTA | 0.351
CTAATGTC | 0.378
ATTACAAT | 0.155
CAATGACA | 0.298
ACCCCACA | -0.0822
GGGACTGA | -0.182
ATTGGACC | -0.101
CACATTCC | 0.0503
CGCTCTAC | -0.0195
ATCCTTGA | -0.0979
AGTCCTGC | 0.0243
GCATCACA | -0.0397
